Reference: PubChem BioAssay AID743198 (NMMLSC, 2013)
Activity calls are given as the source filed them.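 How the source made its calls: active means at least 15% MAC1-positive differentiation at the top dose and half-maximal dose below 10 µM; inactive means the rest.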

Assay: myeloid differentiation effect on human CD34+ progenitors – cell-based, MAC1 flow cytometry, set 1, SAR follow-up (AID 743198)
Details: human CD34+ cells, 4 days; at 10 µM (top of the series)

Row | Compound | MAC1+ differentiation, normalised
1 | O=C(CCNC(=O)c1ccc(C(F)(F)F)cc1)N[C@@H]1CCCc2ccccc21 | 96%
2 | O=C(CCNC(=O)c1ccc2c(c1)OC(F)(F)O2)N[C@@H]1CCCc2ccccc21 | 90%
3 | O=C(CCCNC(=O)c1ccc(OC(F)(F)F)cc1)N[C@@H]1CCCc2ccccc21 | 2.93% (inactive)
4 | O=C(CNC(=O)c1ccc(OC(F)(F)F)cc1)N[C@@H]1CCCc2ccccc21 | 2.98% (inactive)
5 | O=C(O)c1cccnc1Nc1ccc(Cl)cc1 | 85%
6 | O=C(CCNC(=O)c1ccc(Cl)cc1)N[C@@H]1CCCc2ccccc21 | 95.7%
7 | O=C(CCNC(=O)c1ccc(Cl)cc1)NC1CCCc2ccccc21 (stereo not given) | 86.2%
8 | O=C(CCNC(=O)c1ccc(OC(F)(F)F)cc1)N[C@@H]1CCCc2ccccc21 | 96.3%
9 | O=C(CCNC(=O)c1ccc(Cl)c(Cl)c1)N[C@@H]1CCCc2ccccc21 | 96.1%
10 | O=C(CCNC(=O)c1ccc(Cl)cc1)N[C@H]1CCCc2ccccc21 | 4.01% (inactive)
